The record followed here is PubChem BioAssay (NCATS).

Assay [1] in a line: Primary qHTS for inhibitors of nuclear receptor binding SET domain protein 2 (NSD2) in an RCH-ACV wild type WT cells (2C) (AID 1645877). Note: nearly all actives have a fitted effect of over 70% in size. Note: potency is the fitted concentration of half-maximal effect. For orientation: Quantitative high-throughput screening tests each substance at several concentrations.
Assay [2] concerns the target Metallo-beta-lactamase type 2 (Klebsiella pneumoniae) (UniProt C7C422). As to the kind of experiment: qHTS to identify inhibitors of the New Delhi Metallo-beta-lactamase (NDM): assay validation screen against the NCATS LOPAC Collection (AID 1794843).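 Note: nitrocefin turnover by NDM-1 measured as 485 nm absorbance at plateau; % is set by controls: 0 for no effect and ±100 for the full control effect.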 A digest of the protocol:
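NDM-1 at 2 nM final in 50 mM HEPES pH 7.0 with 1 uM ZnSO4 and 0.01% Tween20 was preincubated with library compounds in DMSO. Nitrocefin (50 uM stock) was then added, and absorbance at 485 nm was read at the kinetic plateau.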

Assay [3] addresses Glutathione peroxidase 1 (Homo sapiens) (UniProt P07203). As to the kind of experiment: Primary qHTS Assay for Inhibitors of Recombinant Selenoprotein Glutathione Peroxidase 1 (GPX1) (AID 1845191). For activity, negative = inhibition: % is set by controls: 0 for no effect and ±100 for the full control effect. Note: nearly all actives have a fitted effect of over 65% in size. A digest of the protocol:
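Recombinant GPX1 (10 nM final) was preincubated with compound for 30 min at room temperature, then reacted with 1 mM GSH, 0.5 mM CHP, 0.5 mM NADPH and 100 nM glutathione reductase; NADPH fluorescence (340/450 nm) was read at 0 and 15 min.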

The target in assay [4] is Phospholipid hydroperoxide glutathione peroxidase GPX4 (Homo sapiens) (UniProt P36969). As to the kind of experiment: Primary qHTS Assay for Inhibitors of Recombinant Selenoprotein Glutathione Peroxidase 4 (GPX4) (AID 1845192). For activity change, negative = inhibition: % is set by controls: 0 for no effect and ±100 for the full control effect. Note: nearly all actives have a fitted effect of over 65% in size. The settings on record: outcome: dose series up to 50 µM unless noted. A digest of the protocol: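 GR-coupled readout: 100 nM GR, 1 mM GSH, 0.5 mM NADPH; NADPH fluorescence (ex 340/em 450 nm) read at t=0 and after 15 min RT. GPX4 200 nM, preincubated 30 min with compound; substrate 0.5 mM CHP.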

The nature of assay [5]: NCATS anti-infectives library activity on HEK293 viability as a counter-qHTS vs the C. elegans viability qHTS (AID 1745854). Note: % is set by controls: 0 for no effect and ±100 for the full control effect. A digest of the protocol: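 Compounds were acoustically plated (several concentrations, 1:5, final up to 41.7 uM), then 1500 HEK293 cells added per well and incubated 24 hr at 37C, 5% CO2. CellTiter-Glo was added and luminescence read after 10 min.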

The nature of assay [6]: qHTS profiling for inhibitors of Plasmodium falciparum proliferation (AID 504749).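 For activity, negative = inhibition: 0% = DMSO vehicle and full inhibition = artemisinin control.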 For all read-outs here: nearly all actives have a fitted effect of over 60% in size. Note: potency is the fitted concentration of half-maximal effect. The settings on record: P. falciparum in erythrocytes, SYBR Green DNA, 72 h; for activity, negative = inhibition: at 28.7 µM (top of the series). An outline of the steps: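 Parasite proliferation within erythrocytes, 72 h exposure. Endpoint: SYBR Green I fluorescence after overnight lysis at room temperature. Controls: 0.29 uM artemisinin, DMSO.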

Assay [7] deals with Rap guanine nucleotide exchange factor 3 (Homo sapiens) (UniProt O95398). As to the kind of experiment: Confirmatory qHTS for antagonist of cAMP-regulated guanine nucleotide exchange factor 3 (EPAC1) (AID 1645880).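 Note: plate controls were DMSO only for no effect and full effect of the ATA control for full effect; nearly all actives have a fitted effect of over 55% in size.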 A digest of the protocol: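 Nucleotide exchange uses 100 nM EPAC1, 250 nM RAP1B-BODIPY-GDP and 50 uM GDP, with compounds in a concentration-titration series. After 5 min at room temperature, fluorescence (480 nm ex/540 nm em) is read every 5 min for 30 min. Data are normalized to control ATA and DMSO.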

Assay [8] shares this target. As to the kind of experiment: Confirmatory qHTS for agonist of cAMP-regulated guanine nucleotide exchange factor 3 (EPAC1) (AID 1645881). Note: nearly all actives have a fitted effect of over 75% in size. Note: potency is the fitted concentration of half-maximal effect.
The target in assay [9] is Rap guanine nucleotide exchange factor 4 (Homo sapiens) (UniProt Q8WZA2). As to the kind of experiment: Confirmatory qHTS for antagonist of cAMP-regulated guanine nucleotide exchange factor 4 (EPAC2) (AID 1645885). Note: nearly all actives have a fitted effect of over 25% in size. Note: potency is the fitted concentration of half-maximal effect.
For assay [10], the target named is Catechol O-methyltransferase (Homo sapiens) (UniProt P21964). Kind of assay: Confirmatory Screen for Target Class Profiling of Small Molecule Inhibitors of Methyltransferases (AID 1745852; calls by dose curve). The settings on record: MTase-Glo luminescence, SAH detection, recombinant enzyme; measured here: COMT max response; stronger effect = lower value.
Assay [11] concerns the target Guanidinoacetate N-methyltransferase (Homo sapiens) (UniProt Q14353). The description is as above. The settings on record: MTase-Glo luminescence, SAH detection, recombinant enzyme; at 57.3 µM (top of the series).
Assay [12] concerns the target Nicotinamide N-methyltransferase (Homo sapiens) (UniProt P40261). Described as above. The settings on record: MTase-Glo luminescence, SAH detection, recombinant enzyme; measured here: NNMT max response; stronger effect = lower value.
Assay [13] addresses Phenylethanolamine N-methyltransferase (Homo sapiens) (UniProt P11086). Described as above. The settings on record: MTase-Glo luminescence, SAH detection, recombinant enzyme; measured here: PNMT max response; stronger effect = lower value.
The target in assay [14] is Rap guanine nucleotide exchange factor 4 (Homo sapiens) (UniProt Q8WZA2). As to the kind of experiment: Confirmatory qHTS for agonist of cAMP-regulated guanine nucleotide exchange factor 4 (EPAC2) (AID 1645884).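 Note: nucleotide exchange releases bodipy-GDP from Rap1 and this lowers its fluorescence; % is set by controls: 0 for no effect and ±100 for the full control effect; nearly all actives have a fitted effect of over 65% in size.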

Where “and” joins values, the source holds several entries; their conditions need not be identical. Equal values may be shown once. Results filed as inconclusive are left out. Calls of active or inactive are those of the source. Unless noted, calls come from the whole dose curve; as a rule, active = well fitted curve in the direction sought with a large enough effect; inconclusive = small, poorly fitted or top-dose-only effect, or another doubt; inactive = no such curve, though single readings can be large; an effect the other way counts as inactive or inconclusive.

Metallo-beta-lactamase type 2 (Klebsiella pneumoniae), sequence (C7C422 whole entry, looked up): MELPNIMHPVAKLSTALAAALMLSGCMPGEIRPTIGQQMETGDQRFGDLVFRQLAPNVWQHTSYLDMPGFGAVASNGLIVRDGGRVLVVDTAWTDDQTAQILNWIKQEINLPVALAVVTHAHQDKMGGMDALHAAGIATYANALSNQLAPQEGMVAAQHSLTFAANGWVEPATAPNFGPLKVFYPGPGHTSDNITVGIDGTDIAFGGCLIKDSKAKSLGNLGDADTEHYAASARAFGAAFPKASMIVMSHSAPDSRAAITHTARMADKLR
Rap guanine nucleotide exchange factor 4 (Homo sapiens), sequence (Q8WZA2 whole entry, looked up): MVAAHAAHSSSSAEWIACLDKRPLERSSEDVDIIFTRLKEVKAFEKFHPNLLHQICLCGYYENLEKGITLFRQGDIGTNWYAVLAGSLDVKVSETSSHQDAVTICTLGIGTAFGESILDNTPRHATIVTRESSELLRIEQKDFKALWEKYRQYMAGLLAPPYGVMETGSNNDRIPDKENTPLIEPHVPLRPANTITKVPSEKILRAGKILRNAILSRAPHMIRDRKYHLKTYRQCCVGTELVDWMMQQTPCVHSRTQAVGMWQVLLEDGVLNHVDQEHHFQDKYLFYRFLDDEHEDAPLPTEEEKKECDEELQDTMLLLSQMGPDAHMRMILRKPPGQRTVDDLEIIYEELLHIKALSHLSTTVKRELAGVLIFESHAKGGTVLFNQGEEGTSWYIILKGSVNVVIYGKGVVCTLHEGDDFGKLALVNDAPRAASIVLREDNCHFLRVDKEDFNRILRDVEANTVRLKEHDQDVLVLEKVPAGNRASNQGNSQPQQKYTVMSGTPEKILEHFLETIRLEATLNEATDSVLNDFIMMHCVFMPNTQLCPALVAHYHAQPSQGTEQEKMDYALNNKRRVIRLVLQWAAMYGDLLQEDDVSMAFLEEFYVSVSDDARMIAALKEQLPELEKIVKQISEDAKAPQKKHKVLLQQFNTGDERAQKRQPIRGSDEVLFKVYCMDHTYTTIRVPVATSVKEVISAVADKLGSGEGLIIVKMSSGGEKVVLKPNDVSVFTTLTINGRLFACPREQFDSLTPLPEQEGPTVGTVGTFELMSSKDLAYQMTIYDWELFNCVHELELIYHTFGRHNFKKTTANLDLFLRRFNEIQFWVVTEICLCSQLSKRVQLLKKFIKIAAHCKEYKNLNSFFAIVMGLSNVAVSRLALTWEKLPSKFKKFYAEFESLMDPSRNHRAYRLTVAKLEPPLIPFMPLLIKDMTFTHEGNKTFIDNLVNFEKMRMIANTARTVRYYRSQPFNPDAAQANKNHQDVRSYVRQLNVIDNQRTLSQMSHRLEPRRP
Phospholipid hydroperoxide glutathione peroxidase GPX4 (Homo sapiens), sequence (P36969 whole entry, looked up): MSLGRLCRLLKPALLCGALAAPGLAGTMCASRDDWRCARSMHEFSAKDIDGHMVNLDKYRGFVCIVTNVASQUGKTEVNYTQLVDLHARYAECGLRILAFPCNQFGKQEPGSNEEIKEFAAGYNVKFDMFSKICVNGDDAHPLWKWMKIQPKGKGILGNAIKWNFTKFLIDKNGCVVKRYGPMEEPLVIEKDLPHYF
Glutathione peroxidase 1 (Homo sapiens), sequence (P07203 whole entry, looked up): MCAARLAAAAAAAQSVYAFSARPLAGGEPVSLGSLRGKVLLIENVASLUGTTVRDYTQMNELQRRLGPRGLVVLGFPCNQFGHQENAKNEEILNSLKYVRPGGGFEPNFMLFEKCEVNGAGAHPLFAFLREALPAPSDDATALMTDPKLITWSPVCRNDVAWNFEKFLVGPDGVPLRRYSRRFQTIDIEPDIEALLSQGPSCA
Rap guanine nucleotide exchange factor 3 (Homo sapiens), sequence (O95398 whole entry, looked up): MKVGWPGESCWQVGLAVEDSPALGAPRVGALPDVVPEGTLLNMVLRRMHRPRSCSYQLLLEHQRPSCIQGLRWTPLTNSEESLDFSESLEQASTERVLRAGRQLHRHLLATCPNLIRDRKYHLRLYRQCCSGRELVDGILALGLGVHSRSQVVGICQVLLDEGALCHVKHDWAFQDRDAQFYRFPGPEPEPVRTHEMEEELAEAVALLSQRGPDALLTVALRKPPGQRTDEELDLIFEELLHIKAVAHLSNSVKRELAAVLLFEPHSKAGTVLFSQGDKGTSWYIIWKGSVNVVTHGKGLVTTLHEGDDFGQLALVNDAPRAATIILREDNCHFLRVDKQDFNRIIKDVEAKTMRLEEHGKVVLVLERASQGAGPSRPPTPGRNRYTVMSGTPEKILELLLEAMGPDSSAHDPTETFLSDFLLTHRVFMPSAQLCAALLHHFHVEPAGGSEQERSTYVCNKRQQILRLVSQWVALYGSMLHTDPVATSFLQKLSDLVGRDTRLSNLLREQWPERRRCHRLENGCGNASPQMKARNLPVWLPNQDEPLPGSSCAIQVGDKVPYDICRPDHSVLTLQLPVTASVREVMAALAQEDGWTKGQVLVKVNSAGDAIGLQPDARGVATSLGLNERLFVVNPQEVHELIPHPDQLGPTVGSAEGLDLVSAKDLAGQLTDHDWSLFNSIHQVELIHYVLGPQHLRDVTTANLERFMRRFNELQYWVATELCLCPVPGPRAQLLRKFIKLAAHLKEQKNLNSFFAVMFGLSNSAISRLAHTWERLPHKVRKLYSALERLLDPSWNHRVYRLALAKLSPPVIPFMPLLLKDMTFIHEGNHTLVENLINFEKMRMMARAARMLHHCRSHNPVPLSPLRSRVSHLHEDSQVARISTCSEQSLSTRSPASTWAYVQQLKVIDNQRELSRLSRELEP
Catechol O-methyltransferase (Homo sapiens), sequence (P21964 whole entry, looked up): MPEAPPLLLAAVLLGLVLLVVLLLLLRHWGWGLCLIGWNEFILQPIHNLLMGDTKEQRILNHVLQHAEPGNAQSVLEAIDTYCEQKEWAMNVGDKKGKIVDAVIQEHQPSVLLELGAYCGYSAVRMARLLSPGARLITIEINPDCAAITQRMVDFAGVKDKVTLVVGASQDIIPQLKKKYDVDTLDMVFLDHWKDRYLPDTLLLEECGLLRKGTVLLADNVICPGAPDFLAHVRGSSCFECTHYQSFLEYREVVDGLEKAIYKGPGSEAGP
Nicotinamide N-methyltransferase (Homo sapiens), sequence (P40261 whole entry, looked up): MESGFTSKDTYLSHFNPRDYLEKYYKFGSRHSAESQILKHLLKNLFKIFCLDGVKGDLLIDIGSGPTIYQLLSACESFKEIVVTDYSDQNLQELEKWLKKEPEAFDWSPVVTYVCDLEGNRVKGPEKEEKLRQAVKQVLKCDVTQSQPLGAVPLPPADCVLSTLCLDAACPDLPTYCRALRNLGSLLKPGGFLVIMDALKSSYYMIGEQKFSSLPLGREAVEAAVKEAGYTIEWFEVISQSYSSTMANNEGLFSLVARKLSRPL
Phenylethanolamine N-methyltransferase (Homo sapiens), sequence (P11086 whole entry, looked up): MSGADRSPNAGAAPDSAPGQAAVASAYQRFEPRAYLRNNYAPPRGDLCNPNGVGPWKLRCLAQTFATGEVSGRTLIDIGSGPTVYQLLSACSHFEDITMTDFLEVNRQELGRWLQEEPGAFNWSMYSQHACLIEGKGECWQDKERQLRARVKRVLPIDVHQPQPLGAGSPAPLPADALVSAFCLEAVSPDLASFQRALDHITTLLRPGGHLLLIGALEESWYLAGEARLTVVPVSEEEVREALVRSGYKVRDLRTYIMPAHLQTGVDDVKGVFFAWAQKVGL

Take `CC(C)[N+](C)(CCOC(=O)C1c2ccccc2Oc2ccccc21)C(C)C`: the Potency result in [1], in assay [2] and in assay [3] was “inactive” throughout. For the same compound, the outcome in [4] was “inactive”.

Turning to `C[C@@H](O)[C@H]1C(=O)N2C(C(=O)O)=C(SCCN=CN)C[C@H]12`, the Potency result in assay [1], in [2] and in [3] was “inactive” each time.

In the case of `C=CCc1ccccc1OCC(O)CNC(C)C` (stereo not drawn), the Potency entry in assay [1] and in [2] was “inactive” each time. Also, the outcome in assay [5] and in [4] was “inactive” in each case. For the same compound, the activity, negative = inhibition in [6] (parasite line A) was -5.93% (inactive).

As for `CCn1nc(C(=O)O)c(=O)c2cc3c(cc21)OCO3`, the Potency entry in assay [1], in assay [2] and in assay [3] was “inactive” in each case.

Turning to `CC(C)NCC(O)c1cc(O)cc(O)c1` (stereo not drawn), the Potency result in assay [1], in [2] and in [3] was “inactive” each time. Also, the outcome in [4] is “inactive”.

Consider `CN(C)CCCN1c2ccccc2Sc2ccc(C(F)(F)F)cc21`, for which the Potency in assay [1] was 18.8 µM (active). The outcome in assay [5] and in [4] was “inactive” each time. The Potency entry in [2] is “inactive”.

With `CC(=O)[C@]1(O)Cc2c(O)c3c(c(O)c2[C@@H](O[C@H]2C[C@H](N)[C@H](O)[C@H](C)O2)C1)C(=O)c1ccccc1C3=O`, the Potency in assay [1] is 0.9 nM (active) and 37.2 nM (active); in assay [8] it was 63 µM (active) and 70.6 µM (active); in [6] (parasite line A), 3.55 µM (active); in assay [6] (parasite line B), 11.2 µM (active). The outcome in assay [7] and in [4] was “inactive” throughout. Further, the Potency entry in [9] and in assay [2] was “inactive” each time.

As to `CCCN(CCC)CCc1cccc2c1CC(=O)N2`, the Potency entry in assay [1] and in assay [2] was “inactive” each time. Also, the activity was determined as 9.88% in [10], 1.36% in assay [12] and 4.72% in [13]. Further, the activity change, negative = inhibition in assay [11] was found to be 6.02%. Further, the outcome in assay [4] was “inactive”. Moreover, the activity, negative = inhibition in assay [6] (parasite line A) is -9.53% (inactive); in assay [6] (parasite line B) it was -8.71% (inactive).

With `COC(=O)C1=C(C)NC(C)=C(C(=O)OCCN(C)Cc2ccccc2)C1c1cccc([N+](=O)[O-])c1` (stereo not drawn), the Potency in assay [1] was 23.7 µM (active). In addition, the Potency result in assay [8], in assay [14], in assay [2] and in assay [3] was “inactive” each time. The outcome in assay [4] is “inactive”.

For the compound `CN1C(=O)CC[C@H]1c1cccnc1`, the Potency result in [1], in assay [2] and in [3] was “inactive” each time.

On to `COCCOC(=O)C1=C(C)NC(C)=C(C(=O)OC(C)C)C1c1cccc([N+](=O)[O-])c1` (stereo not drawn), for which the Potency result in assay [1], in assay [8], in assay [2] and in assay [3] was “inactive” in each case. The Potency in assay [9] was 49.4 µM (active). Moreover, the outcome in assay [4] is “inactive”.

With `CC1=C(C)C(=O)C(CCCCC#CCCCC#CCO)=C(C)C1=O`, the Potency in assay [1] was 10.6 µM (active); in assay [6] (parasite line A) it was 11.2 µM (active). Also, the activity in assay [10] is 4.09%; in assay [12] it was -9.42%; in assay [13], 5.31%. Besides, the activity change, negative = inhibition in [11] was 4.63%. Also, the Potency entry in [2] and in [3] was “inactive” in each case. Moreover, in [4], the outcome was “inactive”.

On to `C[C@]12C=CC(=O)C=C1CC[C@H]1[C@@H]3C[C@@H](O)[C@](O)(C(=O)CO)[C@@]3(C)C[C@H](O)[C@@]12F`, for which the Potency in [1] is 1.68 µM (active). Also, the Potency entry in [2] and in [3] was “inactive” in each case. Moreover, the outcome in assay [4] was “inactive”.

Take `CC(C)COCC(CN(Cc1ccccc1)c1ccccc1)N1CCCC1` (stereo not drawn): in [1], the Potency was 4.22 µM (active) and 16.6 µM (active). In addition, the Potency entry in assay [2] and in assay [3] was “inactive” in each case. Also, in assay [4], the outcome is “inactive”.

As for `c1ccc2c(c1)CCCC2C1=NCCN1` (stereo not drawn), the Potency entry in assay [1] was “inactive”.
